40 compounds from PubChem BioAssay (EPA / NIEHS) can be followed below.

Calls of active or inactive are those of the source. Rule for the calls: active = hit-call score of the fitted dose curve at least 0.9, where 1 is the maximum; inactive = score below 0.9.

Read-out in the assay: Intercellular Adhesion Molecule 1 (ICAM1), ICAM1 (gene 3383)
The assay can be described thus: BSK_KF3CT_ICAM1: BioMAP Diversity Plus: KF3CT Assay for Intercellular Adhesion Molecule 1 (ICAM1) Biomarker Activity (AID 2283067). Particulars: primary human keratinocytes with fibroblasts; actives raise or lower the signal. The method, then: BSK_KF3CT is a cell-based, multiplexed-readout assay that uses keratinocytes and foreskin fibroblasts, a human skin primary cell co-culture, with measurements taken at 24 hours after chemical dosing in a 96-well plate.BSK_KF3CT_ICAM1 is an assay component measured in the BSK_KF3CT assay. It measures ICAM-1 antibody related to regulation of gene expression using ELISA technology.Data from the assay component BSK_KF3CT_ICAM1 was analyzed into 1 assay endpoint. This assay endpoint, BSK_KF3CT_ICAM1, was analyzed with bidirectional fitting relative to DMSO as the negative control and baseline of activity. Using a type of binding reporter, gain or loss-of-signal activity can be used to understand changes in the signaling as they relate to the gene ICAM1. Furthermore, this assay endpoint can be referred to as a primary readout, because this assay has produced multiple assay endpoints where this one serves a signaling function. To generalize the intended target to other relatable targets, this assay endpoint is annotated to the cell adhesion molecules intended target family, where the subfamily is Immunoglobulin CAM.
The levels of cell surface (or secreted, indicated by the prefix "s") biomarker endpoints were measured by ELISA. Overt cytotoxicity to cells in confluent adherent cultures (all systems other than the BT system) was assessed by measuring total protein levels using sulforhodamine B (SRB) staining in parallel cultures at the time of biomarker measurements, indicated as SRB endpoints. For proliferation assays for adherent cell types, individual cell types are cultured at sub-confluence and relative cell numbers quantified by SRB staining at time points optimized for each system (48 h: 3C and CASM3C systems; 72 h: BT and HDF3CGF systems; 96 h: SAg system). SRB was performed by staining cells with 0.1% SRB after fixation with 10% TCA and reading wells at 560 nm.Viability and proliferation of PBMC (T cells) was quantified by Alamar Blue reduction for the SAg and BT systems. For PBMC viability (referred to as PBMC Cytotoxicity within the assay endpoint names), cells were plated (75,000/well in a 96-well plate) and then chemical samples added for 1 h before addition of activators, SEB and TSST-1 (20 ng/mL final concentration each). Cells were incubated for 90 h. Then, Alamar Blue (20 uL/well) (Invitrogen, Cat DAL1100) was added for 6 h, and the plates were read with a fluorescence microplate reader at 546/580 nm (excitation/emission). For PBMC proliferation, cells were plated and activated as above but incubated for only 16 h prior to addition of Alamar Blue. Plates were read after 6 h.
Consider `O=[N+]([O-])C(CO)(CO)CO`, for which the result was inactive. In the case of `CCCCCCCCCCC`, the result was inactive. Turning to `C[Si]1(C)O[Si](C)(C)O[Si](C)(C)O[Si](C)(C)O1`, the result was inactive.

Regarding `Nc1ccc2c(c1)C(=O)c1ccccc1C2=O`, the result was inactive. As for `Cc1oc(-c2ccccc2)nc1CCOc1cccc2c1ccn2CCC(=O)O`, the outcome was inactive. `CCc1c(C(=O)NN2CCCCC2)nn(-c2ccc(Cl)cc2Cl)c1-c1ccc(Br)cc1`: the outcome was inactive.

As for `COc1cc(S(=O)(=O)O)c(C)cc1N=Nc1c(O)ccc2cc(S(=O)(=O)O)ccc12`, the outcome was inactive. `Cc1c(C(=O)O)c(O)cc2c1C(=O)c1c(O)c([C@@H]3O[C@H](CO)[C@@H](O)[C@H](O)[C@H]3O)c(O)c(O)c1C2=O`: the outcome was inactive. For `NCCO`, the outcome was inactive. Same read-out and setting: to `CCOc1ccc2c(c1)C(C)=CC(C)(C)N2` belongs “inactive”; to `CCOC(=O)CCC(=O)OCC`, “inactive”. For `Nc1ccc(S(=O)(=O)c2ccc(N)cc2)cc1`, the result was inactive. Still for that read-out and setting: to `O=C(O)Cc1ccccc1Nc1c(Cl)cccc1Cl` belongs “inactive”.

Regarding `CC(C)c1ccc(C(=O)N=C(N)N)cc1S(C)(=O)=O`, the outcome was inactive.

`CCNc1cccc(C)c1`: the result was inactive. Consider `O=C(O)CCCCC(=O)O`, for which the outcome was inactive. Take `Cc1cc(=O)[nH]c(=S)[nH]1`: the outcome was inactive.

As for `CCCCCCCCCCCCCCCC`, the outcome was inactive.

In the case of `CCOC(=O)C(C)(C)Oc1ccc(Cl)cc1`, the outcome was inactive. With `CCCc1cc(=O)[nH]c(=S)[nH]1`, the result was inactive. With `O=C(N[C@@H](Cc1ccccc1)[C@@H](O)C(=O)N1C[C@@H](O)[C@@H](O)C1)c1cc2cc(Cl)ccc2[nH]1`, the outcome was inactive. Still for that read-out and setting: the result for `FC(F)(F)C(F)(F)C(F)(F)C(F)(F)C(F)(F)C(F)(F)CCI` reads “inactive”; that for `COc1ccc(C)cc1N`, “inactive”; that for `COc1ccc2c(c1)c(CC(=O)O)c(C)n2C(=O)c1ccc(Cl)cc1`, “inactive”.

Regarding `CCCCCCCCCCCCCO`, the AC50 is 36.7 µM (active). As for `CC(=O)OCCOCCOCCOC(C)=O`, the outcome was inactive.

Turning to `CC1(C)CC(N=C=O)CC(C)(CN=C=O)C1` (stereo not given), the outcome was inactive. Turning to `Cc1cccc(Nc2cc(Cl)nc(SCC(=O)O)n2)c1C`, the outcome was inactive. Same read-out and setting: to `Oc1ccc2ccccc2c1N=Nc1ccccc1` belongs “inactive”; to `CCCCN(CCCC)CCCC`, “inactive”. As to `C=CCc1ccc(O)c(OC)c1`, the outcome was inactive. As to `NCC1(Cc2noc(=O)[nH]2)CCCCC1`, the outcome was inactive. Consider `Cc1ccc(C)c(C)c1`, for which the outcome was inactive. Consider `Cc1ccc2ncccc2c1`, for which the outcome was inactive. Regarding `COc1cc(C=O)ccc1O`, the outcome was inactive. Same read-out and setting: the result for `CC=Cc1ccc(O)c(OC)c1` reads “inactive”; that for `Nc1nc(N)c2nc(CNc3ccc(C(=O)N[C@@H](CCC(=O)O)C(=O)O)cc3)cnc2n1`, “inactive”; that for `C=CCOC(=O)c1ccccc1C(=O)OCC=C`, “inactive”. With `CC(C)(C)c1cc(O)c(C(C)(C)C)cc1O`, the outcome was inactive. `CN[C@H]1CC[C@@H](c2ccc(Cl)c(Cl)c2)c2ccc(S(N)(=O)=O)cc21`: the AC50 was 31.6 µM (active).

A word on the AC50: it is the concentration at which the activity in the assay is half-maximal.
